Measurements reported in PubChem BioAssay (NCATS).
Results filed as inconclusive are left out. Activity calls are given as the source filed them. The call rests on the fitted dose curve; in most records, active means well fitted curve in the direction sought with a large enough effect; inconclusive means small, poorly fitted or top-dose-only effect, or another doubt; inactive means no such curve, though single readings can be large; an effect the other way counts as inactive or inconclusive.

Columns and labels:
[1] = MultiTox-Fluor Cytotoxicity Assay - LYMP1-002 - Dead Cells (AID 960); further: nearly all actives have a fitted effect of over 60% in size
How it was run: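 Human lymphoblastoid cells (LYMP1-002), 2500/well in complete medium, were exposed to compounds for 16 hr at 37 C. Dead-cell protease activity was read as bis-AAF-R110 fluorescence (Ex/Em 485/520), normalized to DMSO and 15 uM tetraoctylammonium bromide; AC50 from Hill fits.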

[2] = MultiTox-Fluor Cytotoxicity Assay - LYMP1-003 - Dead Cells (AID 961); further: nearly all actives have a fitted effect of over 70% in size
How it was run: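 Human lymphoblastoid LYMP1-003 cells (2500/well) were treated with compounds for 16 hr at 37 C in complete medium. Dead-cell protease release was read by bis-AAF-R110 fluorescence (Ex/Em 485/520). AC50 came from Hill fits, normalized to DMSO and 15 uM tetraoctylammonium bromide.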

[3] = MultiTox-Fluor Cytotoxicity Assay - LYMP1-003 - Live Cells (AID 962);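 further: cytotoxic hits lower the live-cell protease signal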
How it was run: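 LYMP1-003 human lymphoblastoid cells (2500/well) in complete medium were preincubated 5 hr at 37 C, then exposed to compounds for 16 hr at 37 C. Live-cell protease cleavage of GF-AFC read by fluorescence (Ex/Em 405/510); AC50 from Hill fits.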

[4] = Cell Viability - LYMP1-003 - Assay at 24 hr (AID 963)
How it was run: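 Human lymphoblastoid LYMP1-003 cells (2500/well) were rested 5 hr at 37 C, then exposed to compounds in complete medium for 24 hr at 37 C. Cellular ATP was quantified by CellTiter-Glo luminescence, and AC50 values came from Hill fits of concentration-response data.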

[5] = Cell Viability - LYMP1-003 - Assay at 40 hr (AID 964); further: series mostly up to about 92 µM; nearly all actives have a fitted effect of over 60% in size
Excerpt: NIH Chemical Genomics Center [NCGC]
NIH Molecular Libraries Screening Centers Network [MLSCN]
National Institutes of Environmental Health Sciences [NIEHS]
National Toxicology Program [NTP]
We have developed a 1536-well cell-based assay for quantitative high throughput screening (qHTS) against a number of cell lines to determine in vitro cytotoxicity of small molecules. This particular assay uses a human lymphoblastoid cell line (LYMP1-003) purchased from Coriell Institute for Medical Research.
NCGC Assay Protocol Summary:
The CellTiter-Glo luminescent cell viability assay (Promega) is a homogeneous method to measure the number of viable cells in culture. The end point readout of this assay is based on quantitation of intracellular ATP, an indicator of metabolic activity, using the luciferase reaction. […]
Using the CellTiter-Glo luminescent cell viability assay, the amount of cellular ATP was measured in the lymphoblastoid cell line with complete culture medium following compound treatment for 40 hours. […] Library compounds were measured for their ability to cause acute toxicity in the cell line, as reflected by a decrease in intracellular ATP levels, in a concentration-dependent manner. […] AC50 values were determined from concentration-response data modeled with the standard Hill equation. […]
8. Detection; Luminescence; Viewlux plate reader […]

[6] = Cell Viability - LYMP2-003 (AID 965);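 further: cells exposed to compounds for 24 h before reading; nearly all actives have a fitted effect of over 50% in size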
How it was run: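 CellTiter-Glo luminescence quantified ATP loss after 24 h compound treatment of LYMP2-003 lymphoblastoid cells at 37 C. Titration series were fitted with the standard Hill equation to give AC50.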

[7] = Cell Viability - LYMP2-004 (AID 966); further: nearly all actives have a fitted effect of over 65% in size
How it was run: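 Human lymphoblastoid cells (2500/well) in complete medium were treated with compounds for 24 hr at 37 C, then intracellular ATP was measured by CellTiter-Glo luminescence. AC50 values came from Hill-equation fits of concentration-response data.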

[8] = Cell Viability - LYMP2-005 (AID 967); further: series mostly up to about 92 µM
How it was run: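 LYMP2-005 human lymphoblastoid cells (2500/well) were treated with compounds for 24 h at 37 C. Intracellular ATP was then measured by CellTiter-Glo luminescence after 30 min at room temperature. AC50 values came from Hill-equation fits of qHTS concentration-response data.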

[9] = Cell Viability - LYMP2-009 (AID 968); further: series mostly up to about 92 µM; nearly all actives have a fitted effect of over 55% in size
[10] = Cell Viability - LYMP2-011 (AID 969); further: nearly all actives have a fitted effect of over 60% in size
How it was run: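 Human lymphoblastoid cells (2500/well) were plated in complete medium, preincubated 5 hr at 37 C, then exposed to compounds for 24 hr at 37 C. Intracellular ATP was read by CellTiter-Glo luminescence, and AC50 came from Hill-equation concentration-response fits.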

Measured: outcome

COc1ccc(CCC(=O)c2c(O)cc(O[C@@H]3O[C@H](CO)[C@@H](O)[C@H](O)[C@H]3O[C@@H]3O[C@@H](C)[C@H](O)[C@@H](O)[C@H]3O)cc2O)cc1O
inactive: all assays above

C=C1C[C@]23C[C@@]1(O)CC[C@H]2[C@@]12C=C[C@H](O)[C@@](C)(C(=O)O1)[C@H]2[C@@H]3C(=O)O
not listed: [8]
inactive: all other assays above
